Experimental data as given in PubChem BioAssay (Tox21).
Inconclusive results are not listed. The source made the active and inactive calls. Unless noted, calls follow the shape of the full dose curve.

Key:
[1] = Nuclear factor erythroid 2-related factor 2/antioxidant responsive element (Nrf2/ARE) small molecule agonists: qHTS cell viability counter screen in human keratinocytes (AID 1919968; active = well fitted curve in the direction sought with a large enough effect in the repeat runs; an effect the other way counts as inactive or inconclusive; also: nearly all actives have a fitted effect of over 55% in size)
Method in brief: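 Cells of the KeratinoSens line were plated at 1,500 per well and left for 5 h before compound transfer from DMSO stocks. After a 23 h incubation (37 C, 5% CO2), CellTiter-Fluor was added. Signal was taken as fluorescence intensity 1 h later.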

[2] = biological target: Gonadotropin-releasing hormone receptor (Homo sapiens) (UniProt P30968); assay: Human gonadotropin-releasing hormone receptor (GnRHR) small molecule agonists, calcium flux assay in GnRHR-HEK293 cells (AID 1920063); also: nearly all actives have a fitted effect of over 35% in size
Gonadotropin-releasing hormone receptor (Homo sapiens), sequence (P30968 whole entry, looked up): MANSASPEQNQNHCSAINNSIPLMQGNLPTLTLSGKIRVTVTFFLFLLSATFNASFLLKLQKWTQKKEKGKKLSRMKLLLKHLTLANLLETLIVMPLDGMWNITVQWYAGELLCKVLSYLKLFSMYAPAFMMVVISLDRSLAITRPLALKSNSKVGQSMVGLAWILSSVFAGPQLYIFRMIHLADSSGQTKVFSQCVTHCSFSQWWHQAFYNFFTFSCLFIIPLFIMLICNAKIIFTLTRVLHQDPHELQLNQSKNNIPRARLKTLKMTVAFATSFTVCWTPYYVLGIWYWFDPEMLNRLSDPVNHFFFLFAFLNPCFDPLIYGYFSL
Method in brief: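 Compounds dissolved in DMSO are pin-transferred onto dye-loaded GnRHR-HEK293 cells, which were seeded 18 h before at 37 C/5% CO2. Calcium signal is read as fluorescence intensity at 1 s intervals for 3 min.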

[3] = biological target: KiSS-1 receptor (Homo sapiens) (UniProt Q969F8); assay: Human kisspeptin (KISS1R) small molecule agonists, calcium flux assay in KISS1R-HEK293 cells (AID 1920064; active = well fitted curve in the direction sought with a large enough effect in the repeat runs; an effect the other way counts as inactive or inconclusive)
KiSS-1 receptor (Homo sapiens), sequence (Q969F8 whole entry, looked up): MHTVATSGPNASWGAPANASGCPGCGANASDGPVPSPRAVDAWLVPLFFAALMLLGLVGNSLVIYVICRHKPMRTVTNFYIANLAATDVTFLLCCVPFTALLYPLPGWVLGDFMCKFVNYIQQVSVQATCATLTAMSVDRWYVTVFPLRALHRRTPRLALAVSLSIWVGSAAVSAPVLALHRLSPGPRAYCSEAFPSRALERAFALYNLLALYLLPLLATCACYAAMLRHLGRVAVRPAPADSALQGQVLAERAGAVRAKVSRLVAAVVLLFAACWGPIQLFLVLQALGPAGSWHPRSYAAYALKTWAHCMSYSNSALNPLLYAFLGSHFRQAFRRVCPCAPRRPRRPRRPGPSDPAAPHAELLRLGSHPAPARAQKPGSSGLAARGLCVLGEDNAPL
Method in brief: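 Cell line: HEK293, stable human KISS1R. Dye loading 1 h at 37 C after 18 h culture. Read: kinetic fluorescence, 480/540 nm, 3 min at 1 s intervals.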

[4] = G protein-coupled receptor (GPCR) small molecule agonists, calcium flux assay: HEK293 wild type cell line counter screen (AID 1920065)
Method in brief: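 Tox21 10K compounds, 15 concentrations each in triplicate, pin-transferred in DMSO onto dye-loaded cells; kinetic read at 480/540 nm for 3 min, 1 s intervals.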

[5] = p53 small molecule agonists, cell-based qHTS assay with rat liver microsomes: qHTS cell viability counter screen (AID 1963580); also: nearly all actives have a fitted effect of over 45% in size
Method in brief: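 Luminescent ATP readout (CellTiter-Glo, 30 min at room temperature) reports viability of p53RE-bla HCT-116 cells after 16 h at 37 C with test compounds under metabolic activation by rat liver microsomes and NADPH at 0.5 mg/mL final each.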

[6] = p53 small molecule agonists, cell-based qHTS assay: qHTS cell viability counter screen (AID 1963581); also: nearly all actives have a fitted effect of over 45% in size
Method in brief: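 ATP content measured by luminescence in HCT-116 p53RE-bla cells treated 16 h at 37 C, same wells as the reporter screen.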

[7] = p53 small molecule agonists, cell-based qHTS assay (AID 1963582; active = well fitted activation curve with a large enough effect in the signal ratio in the repeat runs, not every such curve was filed as active; the % refers to the signal ratio)
Method in brief: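 16 h compound exposure (37 C) of p53 response element–bla cells, preceded by 5 h recovery at 37 C/5% CO2; read-out via LiveBLAzer B/G FRET substrate, 2 h RT, fluorescence intensity.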

[8] = biological target: 5-hydroxytryptamine receptor 2A (Homo sapiens) (UniProt P28223); assay: 5-hydroxytryptamine receptor 2A (HTR2A) small molecule antagonists, cell-based qHTS assay (AID 1963586); also: nearly all actives have a fitted effect of over 45% in size
5-hydroxytryptamine receptor 2A (Homo sapiens), sequence (P28223 whole entry, looked up): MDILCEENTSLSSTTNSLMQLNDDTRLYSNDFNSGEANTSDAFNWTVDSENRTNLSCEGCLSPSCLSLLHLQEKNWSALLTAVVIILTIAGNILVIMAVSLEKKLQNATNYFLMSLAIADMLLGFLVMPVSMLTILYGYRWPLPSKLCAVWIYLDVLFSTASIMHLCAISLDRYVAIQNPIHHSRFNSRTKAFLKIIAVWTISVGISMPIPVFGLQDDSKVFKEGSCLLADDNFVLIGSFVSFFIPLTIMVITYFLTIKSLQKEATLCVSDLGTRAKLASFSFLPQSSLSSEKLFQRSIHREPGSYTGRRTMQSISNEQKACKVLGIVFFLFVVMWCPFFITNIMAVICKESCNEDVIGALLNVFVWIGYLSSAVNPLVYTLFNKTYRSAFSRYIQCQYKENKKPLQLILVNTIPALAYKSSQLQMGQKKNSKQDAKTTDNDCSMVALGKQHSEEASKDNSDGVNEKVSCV
Method in brief: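 CHO cells stably expressing human HTR2A were plated for 18 h at 37 C, then loaded with calcium dye for 1 h. Compounds were preincubated 5 min at room temperature before DOI (4 nM solution) was added. Kinetic fluorescence was read for 3 min.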

[9] = biological target: 5-hydroxytryptamine receptor 2A (Homo sapiens) (UniProt P28223); assay: 5-hydroxytryptamine receptor 2A (HTR2A) small molecule agonists, cell-based qHTS assay (AID 1963587); also: nearly all actives have a fitted effect of over 30% in size
Method in brief: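 HTR2A-CHO cells, plated 18 h at 37 C/5% CO2, dye-loaded 1 h at 37 C; compounds in DMSO added by pin tool (agonist mode). Intracellular calcium flux read as kinetic fluorescence on FDSS over 2 min at 1 s intervals.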

[10] = biological target: Muscarinic acetylcholine receptor M1 (Homo sapiens) (UniProt P11229); assay: Cholinergic receptor muscarinic 1 (CHRM1) small molecule antagonists, cell-based qHTS assay (AID 1963588); also: nearly all actives have a fitted effect of over 40% in size
Muscarinic acetylcholine receptor M1 (Homo sapiens), sequence (P11229 whole entry, looked up): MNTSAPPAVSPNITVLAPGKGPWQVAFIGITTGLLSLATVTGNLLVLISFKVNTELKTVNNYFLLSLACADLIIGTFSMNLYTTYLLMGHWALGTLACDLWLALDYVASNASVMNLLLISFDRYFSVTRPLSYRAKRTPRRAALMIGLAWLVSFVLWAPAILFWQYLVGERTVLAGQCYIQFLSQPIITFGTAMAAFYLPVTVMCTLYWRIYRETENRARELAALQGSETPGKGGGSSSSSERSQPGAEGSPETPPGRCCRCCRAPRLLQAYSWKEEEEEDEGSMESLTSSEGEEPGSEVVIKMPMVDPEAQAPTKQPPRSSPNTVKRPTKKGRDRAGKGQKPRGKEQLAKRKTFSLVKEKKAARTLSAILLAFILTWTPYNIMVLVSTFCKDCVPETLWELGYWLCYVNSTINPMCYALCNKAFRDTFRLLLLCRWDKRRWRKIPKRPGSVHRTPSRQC
Method in brief: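 Compounds were tested at 15 concentrations in three independent runs. Dye-loaded CHRM1-CHO cells were exposed 5 min at room temperature before stimulation by acetylcholine added at 50nM. Intracellular calcium was read kinetically on FDSS for 3 min.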

[11] = cAMP Responsive Elements (CRE) small molecule agonists, cell-based qHTS assay (AID 1963590)
Method in brief: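 HEK 293T cells stably bearing CRE-bla were plated at 2,000 cells per well and rested 18 h. Compounds, positive controls or DMSO were added for 3 h at 37 C. LiveBLAzer B/G substrate was then loaded for 2 h at room temperature.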

[12] = cAMP Responsive Elements (CRE) small molecule antagonists, cell-based qHTS assay (AID 1963591; active = well fitted inhibition curve with a large enough effect in the signal ratio in the repeat runs, not every such curve was filed as active; the % refers to the signal ratio)
Method in brief: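 First, CRE-bla HEK293T cells settled 18 h at 37 C. Next, compound and 0.25 uM final NKH477 were applied for 3 h. Last, LiveBLAzer B/G substrate was loaded for 2 h at room temperature.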

[13] = biological target: Beta-2 adrenergic receptor (Homo sapiens) (UniProt P07550); assay: Adrenergic beta2 receptor (ADRB2) small molecule agonists, cell-based qHTS assay (AID 1963593);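 also: CHO cells stably overexpressing human ADRB2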
Beta-2 adrenergic receptor (Homo sapiens), sequence (P07550 whole entry, looked up): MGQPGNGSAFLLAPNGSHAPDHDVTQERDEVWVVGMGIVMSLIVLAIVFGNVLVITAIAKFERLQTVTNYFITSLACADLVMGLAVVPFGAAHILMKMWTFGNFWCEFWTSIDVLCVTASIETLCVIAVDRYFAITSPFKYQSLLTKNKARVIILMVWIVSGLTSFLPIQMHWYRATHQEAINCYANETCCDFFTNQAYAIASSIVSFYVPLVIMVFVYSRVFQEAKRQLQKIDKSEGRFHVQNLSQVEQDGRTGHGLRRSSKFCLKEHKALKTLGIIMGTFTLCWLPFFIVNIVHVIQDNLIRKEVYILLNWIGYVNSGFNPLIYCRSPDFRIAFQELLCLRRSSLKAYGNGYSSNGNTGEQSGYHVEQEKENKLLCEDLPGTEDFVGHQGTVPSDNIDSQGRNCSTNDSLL
Method in brief: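 CHO cells stably over-expressing ADRB2 were plated overnight at 37C, then dosed with compounds plus a stimulation mix containing 100uM IBMX and 25uM Ro-20-1724 for 0.5hr at room temperature. cAMP was measured by HTRF competition, 1hr.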

[14] = biological target: D(2) dopamine receptor (Homo sapiens) (UniProt P14416); assay: Dopamine D2 receptor (DRD2) small molecule agonists, cell-based qHTS assay (AID 1963594); also: nearly all actives have a fitted effect of over 35% in size
D(2) dopamine receptor (Homo sapiens), sequence (P14416 whole entry, looked up): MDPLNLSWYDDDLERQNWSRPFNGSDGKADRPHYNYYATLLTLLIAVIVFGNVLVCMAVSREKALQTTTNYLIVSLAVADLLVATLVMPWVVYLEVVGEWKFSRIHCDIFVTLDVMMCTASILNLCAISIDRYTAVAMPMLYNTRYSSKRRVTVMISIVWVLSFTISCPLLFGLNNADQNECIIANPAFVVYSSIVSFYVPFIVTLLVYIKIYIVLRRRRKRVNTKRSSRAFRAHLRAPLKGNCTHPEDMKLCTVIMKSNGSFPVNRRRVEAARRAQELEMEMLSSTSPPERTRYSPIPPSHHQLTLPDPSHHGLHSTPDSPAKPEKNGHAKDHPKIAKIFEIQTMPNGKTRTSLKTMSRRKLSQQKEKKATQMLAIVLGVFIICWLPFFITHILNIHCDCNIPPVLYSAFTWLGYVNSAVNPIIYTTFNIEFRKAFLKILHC
Method in brief: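 HEK293 cells stably expressing DRD2 were cultured 24 h at 37 C, then given Ro20-1724 (0.1 mM final) and compounds for 10 min at room temperature. NKH477 (200nM) was then added for 30 min. cAMP was read by HTRF.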

[15] = biological target: D(2) dopamine receptor (Homo sapiens) (UniProt P14416); assay: Dopamine D2 receptor (DRD2) small molecule antagonists, cell-based qHTS assay (AID 1963595; active = well fitted inhibition curve with a large enough effect in the signal ratio in the repeat runs, with a control signal flat; the % refers to the signal ratio)
Method in brief: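 Human DRD2 antagonist qHTS measuring cAMP by HTRF. The cells are exposed to compound for 10 min, then to NKH477 (200 nM) and quinpirole (12 nM) for 30 min at RT, with Ro20-1724 (0.1 mM) present throughout.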

[16] = p53 small molecule agonists, cell-based qHTS assay with rat liver microsomes (AID 1963578)
Method in brief: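 Metabolic activation is supplied by rat liver microsomes with NADPH (each 0.5 mg/mL final). p53RE-bla cells incubate with compound 16 h at 37 C; reporter activity is measured by LiveBLAzer fluorescence.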

[17] = p53 small molecule agonists, cell-based qHTS assay with human liver microsomes: qHTS cell viability counter screen (AID 1963579); also: nearly all actives have a fitted effect of over 45% in size
Method in brief: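 After the 460/530 nm beta-lactamase read, CellTiter-Glo was added to the same wells and luminescence measured after 30 min at room temperature, giving viability of p53RE-bla cells treated 16 h with compounds plus microsomes and NADPH.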

[18] = biological target: Muscarinic acetylcholine receptor M1 (Homo sapiens) (UniProt P11229); assay: Cholinergic receptor muscarinic 1 (CHRM1) small molecule agonists, cell-based qHTS assay (AID 1963589); also: nearly all actives have a fitted effect of over 35% in size
Method in brief: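 Homogeneous fluorescence calcium flux, agonist mode. Human M1-expressing CHO cells; compound dosed at 15 concentrations, three independent runs; signal sampled every 1 sec.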

[19] = biological target: Beta-2 adrenergic receptor (Homo sapiens) (UniProt P07550); assay: Adrenergic beta2 receptor (ADRB2) small molecule antagonists, cell-based qHTS assay (AID 1963592); also: series mostly up to about 92 µM; nearly all actives have a fitted effect of over 50% in size
Method in brief: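 Assay format: CHO-ADRB2 cells, 18-20hr seeding at 37C/5% CO2, then compound plus 1nM isoproterenol agonist mix for 0.5hr RT. Homogeneous time-resolved fluorescence cAMP detection after 1hr, expressed as 665/615 nm ratio.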

[20] = p53 small molecule agonists, cell-based qHTS assay with human liver microsomes (AID 1963577);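 also: p53 response element beta-lactamase reporter cells with liver microsomes plus NADPH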
Method in brief: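 Steps: plate p53RE-bla cells, incubate 5 h at 37 C; add compound in DMSO; add microsomes (0.5 mg/mL final) and NADPH (0.5 mg/mL final); incubate 16 h at 37 C; add LiveBLAzer, 2 h RT; read fluorescence.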

Measured: Potency

C=CC(C)(CCC=C(C)C)OC(C)=O (stereo not drawn)
not listed: [16] | [17] | [18] | [19] | [20]
inactive: all other assays above

O=C(CC(C(=O)OC1CCCCC1)S(=O)(=O)O)OC1CCCCC1 (stereo not drawn)
not listed: [12] | [20]
inactive: all other assays above

C=CCCCCCCCCCC
not listed: [3] | [11] | [13] | [18] | [19]
inactive: all other assays above

COc1ccc(C(Cl)=C(c2ccc(OC)cc2)c2ccc(OC)cc2)cc1
not listed: [2] | [3] | [5] | [11] | [12]
inactive: all other assays above
